Laboratory results published in PubChem BioAssay (NCI).
About 83,000 compounds went through this panel and 20% of them were active in at least one assay; those are over-represented in the sample as a whole.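 Note: values are percent growth. 100 is the growth of untreated cells, values between 100 and 0 indicate rising inhibition; between -100 and 0 indicates cell death.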 The source made the active and inactive calls. Rule for the calls: active = growth percent below 10; inactive = the rest.

Key:
Assay in all cases: NCI-60 one-dose screen, 48 h (100 = growth as untreated, 0 = no growth, -100 = all killed)
Conditions in all cases: 10 µM unless noted
[1] = test system: HT29 colon
[2] = test system: SNB-75 CNS
[3] = test system: SNB-19 CNS
[4] = test system: U251 CNS
[5] = test system: PC-3 prostate
[6] = test system: UACC-62 melanoma
[7] = test system: LOX IMVI melanoma
[8] = test system: SK-MEL-28 melanoma
[9] = test system: SK-MEL-2 melanoma
[10] = test system: EKVX NSCLC
[11] = test system: SN12C renal
[12] = test system: UO-31 renal
[13] = test system: TK-10 renal
[14] = test system: ACHN renal
[15] = test system: CAKI-1 renal
[16] = test system: A498 renal
[17] = test system: CCRF-CEM leukemia
[18] = test system: MOLT-4 leukemia
[19] = test system: SR leukemia

Measured: growth

COc1cc(/C=C2\COc3ccc(O)cc3C2=O)cc(OC)c1
active: [7] -65.5% | [17] -0.953% | [19] 3.36%
inactive: [1] 12% | [2] 87% | [3] 50.5% | [4] 30.1% | [5] 53.8% | [6] 62.6% | [8] 94.4% | [9] 101% | [10] 94.8% | [11] 21.7% | [12] 63.1% | [13] 93.6% | [14] 48.9% | [15] 68.4% | [16] 101% | [18] 31.3%

OCCOc1c(Cl)cc(Cl)cc1Cl
inactive: [1] 110% | [2] 62.2% | [3] 94.2% | [4] 103% | [5] 101% | [6] 94.6% | [7] 100% | [8] 96.8% | [9] 126% | [10] 106% | [11] 89.8% | [12] 87.8% | [13] 113% | [14] 99.3% | [15] 93.8% | [16] 70.7% | [17] 113% | [18] 111%

CC(C)c1nc(N(C)S(C)(=O)=O)nc(-c2ccc(F)cc2)c1/C=C/[C@@H](O)C[C@@H](O)CC(=O)O
inactive: [1] 104% | [2] 107% | [3] 115% | [4] 61.7% | [5] 69.3% | [6] 102% | [7] 81.3% | [8] 107% | [9] 97.8% | [10] 91.2% | [11] 96.2% | [12] 75% | [13] 107% | [14] 97.1% | [15] 97.6% | [16] 56.2% | [17] 104% | [18] 109%

Cc1ccc(NC(=O)COC(=O)c2ccc(S(=O)(=O)N3CCCCCC3)cc2)cc1
inactive: [1] 106% | [2] 94.7% | [3] 33.4% | [4] 104% | [5] 93.6% | [6] 95% | [7] 97.1% | [8] 119% | [9] 144% | [10] 111% | [11] 98.7% | [12] 85.8% | [13] 178% | [14] 107% | [15] 108% | [16] 128% | [17] 135% | [18] 127% | [19] 131%

CCCCCCCCCCC[C@@H](C[C@H]1OC(=O)[C@H]1CCCCCC)OC(=O)[C@@H](CC(C)C)NC=O
inactive: [1] 38.4% | [2] 82.4% | [3] 55.6% | [4] 63% | [5] 50.4% | [6] 77.3% | [7] 14.1% | [8] 111% | [9] 55.9% | [10] 95.6% | [11] 43.9% | [12] 19% | [13] 94.7% | [14] 62.7% | [15] 54.7% | [16] 84.5% | [17] 27.6% | [18] 13.1%

CC[C@@H]1OC(=O)[C@H](C)[C@@H](O[C@H]2C[C@@](C)(OC)[C@@H](O)[C@H](C)O2)[C@H](C)[C@@H](O[C@@H]2O[C@H](C)C[C@H](N(C)C)[C@H]2O)[C@](C)(O)C[C@@H](C)[C@@H]2N[C@@H](COCCOC)O[C@H]([C@H]2C)[C@]1(C)O
inactive: [1] 103% | [2] 77.4% | [3] 104% | [4] 96.6% | [5] 111% | [6] 109% | [7] 94.8% | [8] 109% | [9] 121% | [10] 102% | [11] 98.9% | [12] 81.5% | [14] 102% | [15] 96.6% | [16] 119% | [17] 82.4% | [18] 90.1%

CCCCCCCCSc1ncnc2c1ncn2CO
inactive: [1] 91% | [2] 75.1% | [3] 94.7% | [4] 74.7% | [5] 75.6% | [6] 92.8% | [7] 80.1% | [8] 101% | [9] 95.8% | [10] 55.5% | [11] 76.4% | [12] 86.6% | [14] 81% | [15] 72.6% | [16] 106% | [18] 85.8% | [19] 115%

CN(CCOc1ccc(CC2SC(=O)NC2=O)cc1)c1ccccn1 (stereo not drawn)
inactive: [1] 117% | [2] 96.3% | [3] 105% | [4] 90.7% | [5] 105% | [6] 93.1% | [7] 92.8% | [8] 111% | [9] 117% | [10] 101% | [11] 88.2% | [12] 72.1% | [13] 103% | [14] 84.9% | [15] 96.3% | [16] 110% | [17] 108% | [18] 119%

CC12CCCCC1C(C(N)=O)C(=O)O2 (stereo not drawn)
inactive: [1] 112% | [2] 96.1% | [3] 100% | [4] 104% | [5] 101% | [6] 98.8% | [7] 96.4% | [8] 105% | [9] 104% | [10] 123% | [11] 97.9% | [12] 93.9% | [13] 100% | [14] 112% | [15] 104% | [16] 124% | [17] 102% | [18] 98.1% | [19] 94.6%
